From PubChem BioAssay
This is a sample that favours compounds with a hit; in the whole collection about 2.1% have one here.
FUS suppressor – qHTS for Suppressors of FUS Proteinopathy: Primary screen using FUS-linked yeast assay; S. cerevisiae FUS-expressing, growth rescue, OD600, 24 h; Potency, µM (series often up to 76.6 µM), actives largely listed as activators; 0.24% of 390,000 active; AID 1347120, 2019;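 note: plate controls were DMSO vehicle for no effect and reference control for full effect; nearly all actives have a fitted effect of over 55% in size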
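Cultures pregrown in 2.5% raffinose medium are shifted to minimal medium containing 2% galactose to express toxic FUS. Compounds are tested at several concentrations. After 24hr at 30C, growth is quantified at 600 nm absorbance.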
aSyn rescue – qHTS of alpha-syn Inhibitors | Yeast expressing alpha-synuclein, growth rescue, BacTiter-Glo, 24 h | AID 652106, 2013 | 0.14% of 370,000 active | Potency, µM (top dose mostly 46.1 µM), inactives show top-dose growth rescue (activation), actives largely listed as activators; note: % of control where 0% means no effect; nearly all actives have a fitted effect of over 65% in size
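Screening used galactose-induced yeast with toxic alpha-synuclein levels, exposed to compound for 24 hr at 30 deg C. Cell growth, read with BacTiter-Glo luminescence, gave the measured signal.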
TDP-43 yeast inh – qHTS of TDP-43 Inhibitors | TDP-43 expressing yeast growth rescue, BacTiter-Glo, 24 h | Potency, µM (series often up to 46.1 µM), inactives show at the top dose growth rescue (activation), hits mostly activators | 1.8% of 410,000 active; note: % of control where 0% means no effect; nearly all actives have a fitted effect of over 50% in size
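In this qHTS, compounds that restore growth of yeast expressing TDP-43 appear as activators. Cells (OD600=0.02, galactose medium, raffinose-pregrown) are incubated with compound 24 hr at 30 deg C and growth is quantified by BacTiter-Glo.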
Abeta yeast res – qHTS for compounds that reverse cellular toxicity of Amyloid beta (A-beta) peptide in yeast: Primary Screen; AID 1347071, 2019; Potency, µM (top dose mostly 46.1 µM), actives largely listed as activators; yeast expressing A-beta42, growth rescue, OD600, 48 h; response scale: 0% DMSO, 100% iron-clioquinol control; 0.063% of 410,000 active; note: nearly all actives have a fitted effect of over 55% in size
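Growth rescue measured by 600 nm absorbance after 48 h yeast culture at 30 C with compound. Values normalized between DMSO and an equimolar ferric chloride plus clioquinol control.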
Active calls of the source: *; [ ] = another dose, or the depositor's remark. Calls come from the whole dose curve; as a rule, active = well fitted curve in the direction sought with a large enough effect; inconclusive = small, poorly fitted or top-dose-only effect, or another doubt; inactive = no such curve, though single readings can be large; an effect the other way counts as inactive or inconclusive. Potency is the fitted concentration of half-maximal effect.

Results for COc1ccc(OC)c(C2c3c(-c4ccc(Br)cc4)n[nH]c3C(=O)N2c2ccc(Cl)cc2)c1 (configuration not stated) ?
FUS suppressor: inconclusive; TDP-43 yeast inh: inconclusive; Abeta yeast res: inactive

What do the screens show for `CCOC(=O)CC(=O)CSc1nc(C)cc(C)c1C#N`?
FUS suppressor: inactive; aSyn rescue: 5%; TDP-43 yeast inh: 17%; Abeta yeast res: inactive

Results for CCC(C)c1ccc(C(C)NC(=S)NCc2ccc(F)cc2)cc1 (configuration not stated) ?
FUS suppressor: inactive; aSyn rescue: -11%; TDP-43 yeast inh: 2%; Abeta yeast res: 3.5µM*

What do the screens show for `N/C(=N\OC(=O)c1ccc([N+](=O)[O-])cc1)c1ccc(Br)cc1`?
FUS suppressor: inactive; aSyn rescue: -8%; TDP-43 yeast inh: 15%; Abeta yeast res: inactive

Results for O=C(c1ccc([N+](=O)[O-])s1)N1CCN(c2cccc(Cl)c2)CC1 ?
aSyn rescue: 20%; TDP-43 yeast inh: -81%; Abeta yeast res: inactive

How did COc1ccc(CCC(=O)NCc2ccc3c(c2)CCN3C(=O)c2cccc(C)c2)cc1 do in these assays?
FUS suppressor: inconclusive; TDP-43 yeast inh: 25µM*; Abeta yeast res: inactive

Results for COc1ccc(OCC(=O)NCc2ccc3c(c2)CCN3C(=O)c2ccccc2)cc1 ?
FUS suppressor: inactive; TDP-43 yeast inh: 25µM*; Abeta yeast res: inactive

What do the screens show for `COc1ccc(C(=O)CC2(O)C(=O)N(Cc3ccccc3Cl)c3ccccc32)cc1` (configuration not stated)?
FUS suppressor: inactive; aSyn rescue: 30%; TDP-43 yeast inh: 32µM*; Abeta yeast res: inactive

What do the screens show for `CCCOc1ccc(C(=O)NNC(=S)NC(C)=O)cc1`?
FUS suppressor: inactive; aSyn rescue: 4µM*; TDP-43 yeast inh: 11µM*; Abeta yeast res: inconclusive

What do the screens show for `CCCCN(C)CCCNC(=O)C1CCN(c2nc3ccc(CC)cc3s2)CC1`?
FUS suppressor: inactive; TDP-43 yeast inh: 6%; Abeta yeast res: inactive

What do the screens show for `CCCCCN1CCCCC(NC(=O)C2CCCCC2)C1=O` (configuration not stated)?
FUS suppressor: inactive

How did NC(=O)/C=C/C(=O)Nc1ccc(Cl)cc1 do in these assays?
FUS suppressor: inactive; aSyn rescue: 15%; TDP-43 yeast inh: 20µM*; Abeta yeast res: inactive

What do the screens show for `CN(CC1COc2ccccc2O1)C(=O)CSc1ncnc2sccc12` (configuration not stated)?
FUS suppressor: inconclusive; aSyn rescue: 10%[1.84 µM]; TDP-43 yeast inh: 18µM*; Abeta yeast res: inactive

What do the screens show for `COc1ccc(C)cc1S(=O)(=O)N1CCC(C)CC1`?
FUS suppressor: inactive; aSyn rescue: 7%; TDP-43 yeast inh: 19%; Abeta yeast res: inactive

What do the screens show for `CCc1ccccc1N1CC(c2nc3ccccc3n2CCOc2ccc(Cl)c(C)c2)CC1=O` (configuration not stated)?
FUS suppressor: 25µM*; TDP-43 yeast inh: -11%; Abeta yeast res: inactive

What do the screens show for `O=C(Cn1nnc(-c2ccc(N3CCOCC3)cc2)n1)c1ccccc1`?
FUS suppressor: inactive

Results for N/C(=N\OC(=O)c1cccc2ccccc12)c1ccncc1 ?
FUS suppressor: inactive; aSyn rescue: inconclusive; TDP-43 yeast inh: 20µM*; Abeta yeast res: inactive

Results for N#Cc1cn(CCCOc2ccccc2)c2ccccc12 ?
FUS suppressor: inactive; aSyn rescue: -5%; TDP-43 yeast inh: 23%; Abeta yeast res: inconclusive

What do the screens show for `CCC(C)c1ccc(O)c(NC(=S)NC(=O)c2cccs2)c1` (configuration not stated)?
FUS suppressor: inactive; aSyn rescue: 13µM*; TDP-43 yeast inh: inconclusive; Abeta yeast res: inconclusive

What do the screens show for `CNC(=S)N/N=C(\C)c1ccc(Cl)s1`?
FUS suppressor: inactive; aSyn rescue: -9%; TDP-43 yeast inh: 14µM*; Abeta yeast res: inconclusive

Results for COc1ccc(S[C@]2(C(=O)N3CCOCC3)CC(=O)N(S(=O)(=O)c3ccc(F)cc3)[C@@H]2c2ccc(OC)cc2)cc1 ?
FUS suppressor: inactive

What do the screens show for `CCCc1cc(=O)[nH]c(SCC)n1`?
FUS suppressor: inconclusive; aSyn rescue: 1%; TDP-43 yeast inh: -15%; Abeta yeast res: inactive

Results for Cc1ccc2c(CC(=O)NNC(=O)c3ccccc3O)coc2c1 ?
FUS suppressor: 35µM*; aSyn rescue: -4%; TDP-43 yeast inh: 0%; Abeta yeast res: inactive
